Assay results published in PubChem BioAssay AID651635 (National Center for Advancing Translational Sciences (NCATS), 2012).
Screen size: about 400,000 compounds; about 1,900 (0.47%) were called active. A call without a number means that no potency is given here. Roughly 14% stayed inconclusive and do not appear here. Calls come from the whole dose curve; as a rule, active = well fitted cell-killing curve with a large enough effect; inconclusive = small, poorly fitted or top-dose-only effect, or effect the other way; inactive = no such curve, though single readings can be large or run the other way. The sample as a whole holds a higher share of actives than the screen did.
Potency is the fitted concentration of half-maximal effect.

Experiment: Viability Counterscreen for Primary qHTS for Inhibitors of ATXN expression; note: nearly all actives have a fitted effect of over 40% in size
Settings: S2 cells (HEK-293 line with an ATXN2-luciferase reporter) viability, CellTiter-Fluor protease fluorescence, 24 h; series mostly up to 56.7 µM
For `CC(=O)Nc1ccccc1-c1nc(CNC(=O)c2ccc(Cl)cc2)c(C)o1`, the Potency was “inactive”.
With `COC(=O)c1ccc2nc(-c3ccc(OC)c(OC)c3)c(Cc3ccccc3)n2c1` the Potency was “inactive”.
For `C#Cc1cc(N2CCN(C(=O)c3ccoc3)CC2)n2nc(-c3cccc(Cl)c3)cc2n1`, the Potency was 15.8 µM (active).
In the case of `CCc1nc2c(OCc3cccc(OC)c3)cccn2c1N(C)C(=O)C(C)C`, the Potency was “inactive”.
In the case of `COC(=O)CCCCCN1C(=O)NC(c2ccc(-c3ccccc3)cc2)C(C(=O)OCc2ccccc2)=C1C` (stereo unspecified), the Potency was “inactive”.
For `Cc1cccc(CS(=O)(=O)c2ncc(Cl)c(C(=O)Nc3ccc(F)cc3)n2)c1`, the Potency was 31.6 µM (active).
In the case of `O=[N+]([O-])c1c(NCCO)cc(Sc2nc3ccccc3s2)c2nonc12`, the Potency was 20 µM (active).
In the case of `COC(=O)c1ccc2c(c1)N(CC(=O)Nc1ccc(C)c(C)c1)C(=O)c1ccccc1S2`, the Potency was “inactive”.
For `CCc1ccccc1NC(=O)[C@@H]1CCC(=O)N1C1OC(=O)c2c1ccc(OC)c2OC` (stereo partly specified), the Potency was “inactive”.
For `CCc1ccccc1N1CC(c2nc3ccccc3n2CCCCOc2ccccc2)CC1=O` (stereo unspecified), the Potency was “inactive”.
For `CCOc1ccc(NC(=O)CSc2nncn2C)cc1`, the Potency was “inactive”.
With `COC(=O)[C@@H]1C[C@H](NC(=O)c2ccccc2C(F)(F)F)CN1Cc1cccc(O)c1` the Potency was “inactive”.
For `COc1cccc(NC(=O)C2CCN(c3cc(C)nc4c(-c5ccc(Cl)cc5)c(C)nn34)CC2)c1`, the Potency was “inactive”.
With `C[C@@H]1CN(Cc2ccc3c(c2)CN(Cc2ccc(Oc4ncccn4)cc2)CCO3)C[C@H](C)O1` the Potency was “inactive”.
With `COc1ccc(/C(C)=N\NC(=O)c2ccc(-c3ccccc3)cc2)c(F)c1` the Potency was “inactive”.
For `CC[C@]1(O)C[C@@H]2CN(CCc3c([nH]c4ccccc34)[C@@](C(=O)OC)(c3cc4c(cc3OC)N(C)[C@H]3[C@@](O)(C(=O)OC)[C@H](OC(C)=O)[C@]5(CC)C=CCN6CC[C@]43[C@@H]65)C2)C1`, the Potency was 1 µM (active).
In the case of `COc1cc2[nH]c(C)c(CCN3CCN(c4ccccc4)CC3)c2cc1OC`, the Potency was “inactive”.
For `COc1ccc(CCN2C(=O)C(C)=C(C)C2=O)cc1OC`, the Potency was “inactive”.
In the case of `CCOc1ccc(NC(=O)CSc2c3c(nc4ccccc24)CCCC3)cc1`, the Potency was 25.1 µM (active).
For `C=C1C(=CC=C2CCC[C@]3(C)[C@@H]([C@H](C)C=C[C@H](C)C(C)C)CC[C@@H]23)C[C@@H](O)C[C@@H]1O`, the Potency was “inactive”.
With `COc1ccc(C[C@H](N)C(=O)N[C@@H]2[C@H](O)[C@H](n3cnc4c(N(C)C)ncnc43)O[C@@H]2CO)cc1` the Potency was 2 µM (active).
With `Cc1cccc(C(=O)Nc2ccc(S(=O)(=O)N3CCCCC3c3cccnc3)cc2)c1` (stereo unspecified) the Potency was 14.1 µM (active).
With `CCOC(=O)N1CCN(S(=O)(=O)c2ccc(OC)cc2)CC1` the Potency was “inactive”.
With `Cc1ccc(-c2csc(NC3OC(=O)c4ccccc43)n2)cc1` (stereo unspecified) the Potency was 25.1 µM (active).
In the case of `Cc1cnc(C(=O)N2CCOc3ccc(CN4CCCC(C(=O)c5cccnc5)C4)cc3C2)[nH]1` (stereo unspecified), the Potency was “inactive”.
For `CCC1(C2CCN(Cc3cccnc3)CC2)NC(=O)N(CC2COc3ccccc3O2)C1=O` (stereo unspecified), the Potency was “inactive”.
For `Cc1ccc2nc(NC(=O)c3nc(SCc4ccccc4F)ncc3Cl)sc2c1`, the Potency was “inactive”.
For `CCC1CN(CCNC(=O)c2cccc(C)n2)Cc2cc(OC)ccc2O1` (stereo unspecified), the Potency was “inactive”.
With `CC(=O)Nc1cncc(-c2ccccc2CO)n1` the Potency was “inactive”.
With `NC(=O)NC(CC(=O)NNC(=O)c1ccccn1)c1ccc(Cl)cc1` (stereo unspecified) the Potency was “inactive”.
For `COc1ccc(CCCNC(=O)C2Cc3c(-c4cccc(C(N)=O)c4)ccnc3O2)cc1` (stereo unspecified), the Potency was “inactive”.
For `CCc1nc2c(OCc3ccc(F)c(F)c3)cccn2c1N(C)C(=O)c1ccco1`, the Potency was “inactive”.
With `O=C(NCC1Cc2cc(F)cc(-c3cnccn3)c2O1)C1COc2ccccc2O1` (stereo unspecified) the Potency was “inactive”.
With `CCOC(=O)[C@]12CCC=C1N(CCC1=CCCCC1)C(=O)[C@H](CC(=O)NCc1ccc(C)o1)C2` the Potency was “inactive”.
With `O=C(NCCOc1ccccc1)c1ccccc1F` the Potency was “inactive”.
For `COc1cccc2[nH]c(C(=O)NCCc3ccccc3)cc12`, the Potency was “inactive”.
In the case of `CCOc1ccc(-n2nc3ccc(NC(=O)c4ccc(OC)c(Cl)c4)cc3n2)cc1`, the Potency was “inactive”.
In the case of `CCCCN1C(=O)C(C)=C(C)C1OCCc1ccc(OC)c(OC)c1` (stereo unspecified), the Potency was “inactive”.
For `COc1ccc(C(N)c2csc(NC(=O)Nc3cccc(C(F)(F)F)c3)n2)cc1` (stereo unspecified), the Potency was 17.8 µM (active).
In the case of `Cc1coc2c(O)cc3c(c12)OC1(N2CCCCC2)C(=O)NCCCC31` (stereo unspecified), the Potency was 31.6 µM (active).
For `Cc1c(C(=O)NCC2CCCN(C)C2)cnn1-c1nccc(-c2ccco2)n1` (stereo unspecified), the Potency was “inactive”.
In the case of `O=C(NC(=O)c1ccccc1)Nc1ccccc1O`, the Potency was “inactive”.
In the case of `CCc1nc2c(OCCOc3ccccc3)cccn2c1N(C=O)Cc1ccc(OC)cc1`, the Potency was “inactive”.
In the case of `COc1ccccc1-c1ccnc(-n2ncc(C(=O)NCCc3ccncc3)c2C)n1`, the Potency was “inactive”.
In the case of `COCCSc1nnc(NC(=O)CCS(=O)(=O)Cc2ccccc2)s1`, the Potency was “inactive”.
For `Cc1cc(NC(=O)C2CCC(CNS(=O)(=O)c3ccc(Br)s3)CC2)ccc1Br` (stereo unspecified), the Potency was 35.5 µM (active).
In the case of `CC(C)c1ccc(S(=O)(=O)Nc2ccc(O)c(Sc3nc4ccccc4s3)c2)cc1`, the Potency was “inactive”.
In the case of `CN(C)c1nccc(NCc2ccccc2)c1C#N`, the Potency was “inactive”.
With `CC1=NNC(=O)C1CCC(=O)N/N=C(\C)c1ccc(Cl)cc1` (stereo unspecified) the Potency was “inactive”.
With `CC(C)C[C@H]1CNC(=S)N1C[C@H]1CCCN1C[C@H](Cc1ccc(O)cc1)N1C[C@H](Cc2ccc(O)cc2)N(CC2CCCCC2)C1=S` the Potency was 31.6 µM (active).
In the case of `COCC1CCCN(Cc2ccc3c(c2)CN(C(=O)c2ccnn2C)CCO3)C1` (stereo unspecified), the Potency was “inactive”.
For `COC(=O)c1c(C)c(C)nc(N)c1C#N`, the Potency was “inactive”.
With `CCCCC(=O)N(C)c1c(CC)nc2c(OCc3ccc(Cl)cc3Cl)cccn12` the Potency was “inactive”.
With `CCCc1c2oc(C(=O)O)cc(=O)c2cc2c(=O)cc(C(=O)O)n(CC)c12` the Potency was “inactive”.
With `CC(=O)OC[C@H]1O[C@@H](O[C@H]2[C@H](O)[C@@H](OC(=O)c3ccccc3C(=O)O)[C@H](O)O[C@@H]2COC(C)=O)[C@H](O)[C@@H](OC(=O)c2ccccc2C(=O)O)[C@@H]1O` the Potency was “inactive”.
For `CCC1CN(CCNC(=O)c2ccsc2)Cc2cc(OC)ccc2O1` (stereo unspecified), the Potency was “inactive”.
With `Cc1cccc(CNC(=O)c2cnn(-c3nccc(-c4ccccc4F)n3)c2C2CC2)n1` the Potency was “inactive”.
In the case of `C#Cc1ccc(NC(=O)C2(C)CCN2C(=O)Cc2ccc(-c3ccccc3)cc2)cc1` (stereo unspecified), the Potency was “inactive”.
With `CCCCNC(=O)C1CCC(CNS(=O)(=O)c2ccc(NC(C)=O)cc2)CC1` (stereo unspecified) the Potency was “inactive”.
In the case of `CCOc1ccc(-c2n[nH]c3c2C(c2ccccc2OC)N(c2ccc(Br)cc2)C3=O)cc1` (stereo unspecified), the Potency was “inactive”.
In the case of `COC(=O)c1cc(OC)ccc1-c1ccc(OC)cc1`, the Potency was “inactive”.
